The values below come from PMC9838217, “Structure of SALL4 zinc finger domain reveals link between AT-rich DNA binding and Okihiro syndrome”.

Common to all, as to test: HT-SELEX; high values mean tight binding
Common to all, as to conditions: protein: recombinant; vector His6-GST; dsDNA, one strand shown

Experiment [1] deals with T1, SALL4 ZFC4 WT (HT-SELEX) (Mus musculus, UniProt Q8BX22 870-940).
T1 sequence: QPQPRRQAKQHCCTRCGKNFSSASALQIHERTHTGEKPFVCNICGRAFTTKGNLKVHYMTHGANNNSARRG
Put shortly: (§1)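 DNA from a random library (1.5 µg in the first cycle, 200 ng afterwards) was incubated with purified recombinant mouse SALL4 zinc finger cluster 4, residues 870–940 (1 µg), for 10 min at room temperature in 100 µl buffer: 10 mM Tris–HCl pH 7.5, 50 mM NaCl, poly(dI-dC), DTT. Bound complexes were pulled down on Ni2+ beads, washed and PCR-amplified, and the selection was repeated for up to 6 cycles in triplicate. MiSeq reads were scanned for 6-mers, and binding signal is each canonical k-mer's read fraction as fold change over the initial random library.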

Experiment [2] concerns the target T2, SALL4 ZFC4 R900W (HT-SELEX) (Mus musculus, UniProt Q8BX22 870-940, R900W).
T2 sequence: T1 sequence with R31W
Summed up:
as §1

Experiment [3] concerns the target T3, SALL4 ZFC4 G921D (HT-SELEX) (Mus musculus, UniProt Q8BX22 870-940, G921D).
T3 sequence: T1 sequence with G52D
Summed up:
as §1

Substitutions are numbered along the chain they refer to.

As for AGTCTC, the binding signal in experiment [1] was 0.837 ± 0.0339 fold-change vs cycle 0; in experiment [2], 0.9527 ± 0.00762 fold-change vs cycle 0; in experiment [3] it was 1 ± 0.0392 fold-change vs cycle 0.
As to GGGAAA, the binding signal in experiment [1] was found to be 0.693 ± 0.0334 fold-change vs cycle 0; in experiment [2] it was 0.767 ± 0.0294 fold-change vs cycle 0; in experiment [3] it was 0.812 ± 0.0285 fold-change vs cycle 0.
With TATGAA, the binding signal in experiment [1] was found to be 3.56 ± 0.299 fold-change vs cycle 0; in experiment [2], 2.1 ± 0.116 fold-change vs cycle 0; in experiment [3] it was 1.85 ± 0.171 fold-change vs cycle 0.
Turning to GAGAAC, the binding signal in experiment [1] was found to be 0.84 ± 0.00885 fold-change vs cycle 0; in experiment [2] it was 1 ± 0.0376 fold-change vs cycle 0; in experiment [3] it was 1.04 ± 0.00942 fold-change vs cycle 0.
Take GGTTTA: the results for the binding signal in experiment [1], in experiment [2] and in experiment [3] were 1.2 ± 0.0627 fold-change vs cycle 0, 1.28 ± 0.0514 fold-change vs cycle 0 and 1.24 ± 0.0515 fold-change vs cycle 0, respectively.
With CGGTAA, the binding signal worked out at 0.676 ± 0.0195 fold-change vs cycle 0 in experiment [1], 0.74 ± 0.026 fold-change vs cycle 0 in experiment [2] and 0.792 ± 0.0302 fold-change vs cycle 0 in experiment [3].
Taken in the same sequence, the figures for TGTAAA were 1.93 ± 0.102 fold-change vs cycle 0, 1.92 ± 0.0908 fold-change vs cycle 0 and 1.7 ± 0.134 fold-change vs cycle 0.
As for ATTAGA, the binding signal in experiment [1] was 2.12 ± 0.0407 fold-change vs cycle 0; in experiment [2] it was 2.08 ± 0.0537 fold-change vs cycle 0; in experiment [3], 1.85 ± 0.125 fold-change vs cycle 0.
The matching figures for CCCCTA: 0.489 ± 0.0364 fold-change vs cycle 0, 0.584 ± 0.015 fold-change vs cycle 0 and 0.638 ± 0.0291 fold-change vs cycle 0.
With GTTGTA, the results for the binding signal in experiment [1], in experiment [2] and in experiment [3] were 1.18 ± 0.0293 fold-change vs cycle 0, 1.31 ± 0.0256 fold-change vs cycle 0 and 1.28 ± 0.0242 fold-change vs cycle 0, respectively.
ATCGTG: the results for the binding signal in experiment [1], in experiment [2] and in experiment [3] were 0.701 ± 0.0455 fold-change vs cycle 0, 0.775 ± 0.0256 fold-change vs cycle 0 and 0.876 ± 0.0311 fold-change vs cycle 0, respectively.
On to CTGGGA, for which the binding signal amounted to 0.455 ± 0.0297 fold-change vs cycle 0 in experiment [1], 0.528 ± 0.00656 fold-change vs cycle 0 in experiment [2] and 0.594 ± 0.0357 fold-change vs cycle 0 in experiment [3].
Regarding CCGAAC, the binding signal in experiment [1] was 0.325 ± 0.00544 fold-change vs cycle 0; in experiment [2], 0.387 ± 0.0114 fold-change vs cycle 0; in experiment [3] it was 0.512 ± 0.0786 fold-change vs cycle 0.
For the sequence CTTGCC, the binding signal in experiment [1] is 0.3123 ± 0.00236 fold-change vs cycle 0; in experiment [2], 0.384 ± 0.0251 fold-change vs cycle 0; in experiment [3], 0.501 ± 0.0709 fold-change vs cycle 0.
Taken in the same sequence, the figures for CCAGTA were 0.785 ± 0.049 fold-change vs cycle 0, 0.922 ± 0.0301 fold-change vs cycle 0 and 0.962 ± 0.0332 fold-change vs cycle 0.
Turning to GCAGAA, the binding signal in experiment [1] came to 0.567 ± 0.022 fold-change vs cycle 0; in experiment [2], 0.629 ± 0.0163 fold-change vs cycle 0; in experiment [3], 0.688 ± 0.0217 fold-change vs cycle 0.
Turning to ACAGAC, the binding signal was 0.687 ± 0.0257 fold-change vs cycle 0 in experiment [1], 0.791 ± 0.00124 fold-change vs cycle 0 in experiment [2] and 0.865 ± 0.0133 fold-change vs cycle 0 in experiment [3].
Taken in the same sequence, the figures for AACCAA were 1.22 ± 0.0287 fold-change vs cycle 0, 1.31 ± 0.0414 fold-change vs cycle 0 and 1.28 ± 0.0656 fold-change vs cycle 0.
Turning to ACATGG, the binding signal came to 0.798 ± 0.0238 fold-change vs cycle 0 in experiment [1], 0.918 ± 0.032 fold-change vs cycle 0 in experiment [2] and 0.959 ± 0.0218 fold-change vs cycle 0 in experiment [3].
The matching figures for CGTTTA: 1.06 ± 0.0285 fold-change vs cycle 0, 1.15 ± 0.0184 fold-change vs cycle 0 and 1.12 ± 0.0221 fold-change vs cycle 0.
CTCGGA: the results for the binding signal in experiment [1], in experiment [2] and in experiment [3] were 0.396 ± 0.0242 fold-change vs cycle 0, 0.468 ± 0.0145 fold-change vs cycle 0 and 0.589 ± 0.0706 fold-change vs cycle 0, respectively.
For the sequence CACGTC, the values for the binding signal in experiment [1], in experiment [2] and in experiment [3] were 0.427 ± 0.0304 fold-change vs cycle 0, 0.52 ± 0.0494 fold-change vs cycle 0 and 0.633 ± 0.0372 fold-change vs cycle 0, respectively.
The matching figures for ACCGAG: 0.423 ± 0.0215 fold-change vs cycle 0, 0.496 ± 0.0188 fold-change vs cycle 0 and 0.586 ± 0.0556 fold-change vs cycle 0.
As to CGGGTA, the binding signal turned out to be 0.363 ± 0.0204 fold-change vs cycle 0 in experiment [1], 0.435 ± 0.0153 fold-change vs cycle 0 in experiment [2] and 0.521 ± 0.0456 fold-change vs cycle 0 in experiment [3].
For CTGCTC, the binding signal in experiment [1] came out at 0.36 ± 0.0162 fold-change vs cycle 0; in experiment [2], 0.436 ± 0.00828 fold-change vs cycle 0; in experiment [3], 0.567 ± 0.028 fold-change vs cycle 0.
For the sequence ATAGCG, the binding signal in experiment [1] amounted to 0.516 ± 0.00601 fold-change vs cycle 0; in experiment [2] it was 0.55 ± 0.0156 fold-change vs cycle 0; in experiment [3], 0.681 ± 0.0378 fold-change vs cycle 0.
In the case of CTCACC, the binding signal in experiment [1] is 0.488 ± 0.0202 fold-change vs cycle 0; in experiment [2] it was 0.56 ± 0.0155 fold-change vs cycle 0; in experiment [3], 0.677 ± 0.0522 fold-change vs cycle 0.
The matching figures for CTGAAA: 1.19 ± 0.0701 fold-change vs cycle 0, 1.28 ± 0.0787 fold-change vs cycle 0 and 1.21 ± 0.0732 fold-change vs cycle 0.
As for CAATGA, the figures for the binding signal in experiment [1], in experiment [2] and in experiment [3] were 1.32 ± 0.056 fold-change vs cycle 0, 1.47 ± 0.0677 fold-change vs cycle 0 and 1.4 ± 0.0741 fold-change vs cycle 0, respectively.
As for TCTTAA, the binding signal amounted to 2.07 ± 0.0682 fold-change vs cycle 0 in experiment [1], 2.14 ± 0.15 fold-change vs cycle 0 in experiment [2] and 1.86 ± 0.222 fold-change vs cycle 0 in experiment [3].
